# Data: PubChem BioAssay (NCATS)
# Active and inactive are the calls of the source. The call rests on the fitted dose curve; in most records, active means well fitted curve in the direction sought with a large enough effect; inconclusive means small, poorly fitted or top-dose-only effect, or another doubt; inactive means no such curve, though single readings can be large or run the other way.
# Assay: Validation qHTS assay for inhibitors of Activation Induced Cytidine Deaminase (AID): UDG Counterscreen signal (AID 1347427); further: 0% is about no effect
# Settings: biochemical UDG counterscreen, fluorescence signal; series mostly up to 115 µM; activity, negative = inhibition: at the top concentration
# Source text: Assay Provider (PI) Patricia Gearhart Ph.D.
# National Institute on Aging
# National Institute of Health (NIH), Bethesda, MD
# Assay Provider (PI) Rahul Kohli Ph.D.
# Perelman School of Medicine
# University of Pennsylvania, Philadelphia, PA
# Activation-Induced Deaminase (AID) is a cytosine deaminase which converts cytosine into uracil within stretches of ssDNA. The presence of uracil in DNA initiates a cascade of mutagenic DNA repair to introduce point mutations and DNA double strand breaks. Specific targeting of AID to the immunoglobulin heavy chain loci (Igh) promotes mutagenesis in the antibody variable region for somatic hypermutation (SHM) or switch regions leading to class switch recombination (CSR). However, AID also plays a role in accumulating unnecessary mutations across the genome. Mis-targeting of AID results in the initiation of tumor development and leads to greater drug resistance among cancer cells when continually expressed. To identify an AID inhibitor, a small molecule library will be screened in collaboration with NCATS core facility at NIH. To confirm biological function, inhibitors will be examined in an in vitro murine B-cell activation assay and subsequent secondary validation screens. Top molecules will be further screened to identify inhibitory efficacy against a wild type primary splenocytes assay. Using these approaches, we hope to identify a small molecule with great efficacy and low toxicity for use as a molecular probe to further characterize AID's intricacies, or even as a therapeutic.
# A FRET based analysis of cytosine deamination, was developed to identify potential inhibitors of AID catalytic activity. This screen has two signal output, Read 1 evaluates the AID inhibition response. The second readout (Read 2) evaluates UDG response and is uses as a counterscreen to exclude false positive inhibitors. Inhibition in AID and inactivity in the UDG signal is the desired outcome for this assay.
# SEQUENCE No. (e.g., 1, 2, 3, etc.); […] (e.g., Cells, Incubation, Reagent, etc.); VALUE; DESCRIPTION
# 1a; Reagent; 3 uL; [4/3x] 1 uM AID/2.67 U/mL UDG
# 1b; Reagent; 3 uL; 2 U/mL UDG
# 1c; Reagent; 3 uL; 1 uM AID
# 2a; Compound; 46 nL; Follow-up plates (0.64 uM - 10 mM)
# 2b; Control; 46 nL; ATA ([…] - 10 mM)
# 3; Time; 10 min; incubation at room temperature
# 5; Time; 4 hr; incubation at room temperature
# 6; Reagent; 4 uL; [2x] 250 mM NaOH
# 7; Time; 15 sec; centrifuge at 1000 rpm
# 8; Time; 30 min; incubation at room temperature
# 9a; Detection; fluorescence (Read 1: AID); EnVision (PerkinElmer) plate reader, 540 excitation and 590 emission filters
# 9b; Detection; fluorescence (Read 2: UDG); EnVision (PerkinElmer) plate reader, 560 excitation and 665 emission filters
# NOTES (numbers refer to sequence above)
# 1a; Reagents were dispensed in a medium-binding black solid-bottom Greiner plates (789176F) using a BioRptr liquid dispenser. Dispense 3 uL of [4/3x] 1 uM AID (provided by Kohli lab) and [4/3x] 2 U/mL UDG (NEB M0280L) into columns 1, 2, 5 to 48.
# 1b; Dispense 3 uL of [4/3x] 2 U/mL UDG into column 3.
# 1c; Dispense 3 uL of [4/3x] 1 uM AID into column 4.
# 2b; 10 mM Aurintricarboxylic Acid (Sigma A1895) (ATA, 8-point, n = 2, 1:2.5 dilution in column 2) double pin-transferred (Dip Factor = 2) using the Kalypsys (Wako USA) pintool equipped with a 1536 pinhead for a [final] range of 186 nM - 114 uM.
# 3; Room temperature incubation.
# 4; Dispense 1 uL of substrate mixture from the Kohli lab [4x] […] DJC20 and [4x] 250 nM DJC23 into columns 1 to 48 .
# 5; Room temperature incubation.
# 6; Dispense 4 uL of substrate mixture [2x] 250 mM NaOH into columns 1 to 48.
# 7; Centrifugation step to remove bubbles.
# 8; Room temperature incubation
# 9a; Fluorescence signal (column label AID) was read using the EnVision plate reader. Excitation filter = 540(8) nm, barcode = 311; Emission filter = 590(20) nm, barcode = 217; Mirror = D555, barcode = 405.
# 9b; Fluorescence signal (column label UDG) was read using the EnVision plate reader. […]
row,Structure (SMILES),"activity, negative = inhibition"
1,CCCC1O[C@@H]2C[C@H]3[C@@H]4CCC5=CC(=O)C=C[C@]5(C)[C@H]4[C@@H](O)C[C@]3(C)[C@]2(C(=O)CO)O1 (some centres undefined),12.7% (inactive)
2,CNCCC(Oc1ccccc1C)c1ccccc1 (centres undefined),10.7% (inactive)
3,Oc1ccc(O)cc1,-16.5% (inactive)
4,CNCCC=C1c2ccccc2CCc2ccccc21,4.6% (inactive)
5,CC(C)COC(=O)OCN1C(=O)CN(CCN2CC(=O)N(COC(=O)OCC(C)C)C(=O)C2)CC1=O,5.7% (inactive)
6,CC(C)C[C@H]1C(=O)N2CCC[C@H]2[C@]2(O)O[C@](NC(=O)[C@@H]3C=C4c5cccc6[nH]c(Br)c(c56)C[C@H]4N(C)C3)(C(C)C)C(=O)N12,7.21% (inactive)
7,N[C@H](CO)C(=O)O,8.45% (inactive)
8,CCC(NC(C)C)C(O)c1ccc(O)c(O)c1 (centres undefined),-8.07% (inactive)
9,COc1cc2c(cc1O)CC[C@@H]1[C@@H]2CC[C@]2(C)[C@@H](O)CC[C@@H]12,10.2% (inactive)
10,COC(=O)[C@H]1[C@H]2C[C@H]3c4[nH]c5ccccc5c4CCN3C[C@H]2CC[C@@H]1O,3.11% (inactive)
11,Nc1cc(Cl)c(NC2=NCCN2)c(Cl)c1,11.8% (inactive)
12,CCCn1c(=O)[nH]c(=O)c2[nH]cnc21,13.1% (inactive)
13,O=C1CCC(c2ccc(-n3ccnc3)cc2)=NN1,-2.71% (inactive)
14,C[N+]1(CCCCC[N+]2(C)CCCC2)CCCC1,13.4% (inactive)
15,N[C@@H](Cc1cnc[nH]1)C(=O)O,8.97% (inactive)
16,CC[C@H](C)C(=O)O[C@H]1CCC=C2C=C[C@H](C)[C@H](CC[C@@H]3C[C@@H](O)CC(=O)O3)[C@H]21,10.6% (inactive)
17,O=C(O)c1cc2cc(Cc3cccnc3)ccc2o1,14.3% (inactive)
18,CC(CCc1ccccc1)NCC(O)c1ccc(O)c(C(N)=O)c1 (centres undefined),12% (inactive)
19,C[C@@H]1C(=O)NC2=Nc3cccc(Cl)c3CN21,11.2% (inactive)
20,C[C@]12CC[C@@H]3c4ccc(O)cc4CC[C@H]3[C@@H]1CC[C@@H]2O,5.95% (inactive)
21,CC1(C)CCC(NC(=O)[C@@H](N)CCC(=O)O)CC1,14.3% (inactive)
22,C1CCc2nnnn2CC1,2.75% (inactive)
23,CC(=O)O[C@H]1C[C@@H]2CC[C@@H]3[C@H](CC[C@@]4(C)[C@H]3C[C@H]([N+]3(C)CCCCC3)[C@@H]4OC(C)=O)[C@@]2(C)C[C@@H]1[N+]1(C)CCCCC1,15.4% (inactive)
24,CN1C2CCC1CC(OC(=O)c1c[nH]c3ccccc13)C2 (centres undefined),1.24% (inactive)
